The panel holds about 83,000 compounds, 20% with a hit somewhere; the sample as a whole holds those more often.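 For each line, cells grew in 96-well plates with the test compound present at a single concentration for 48 hours.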 A number with no mark means an inactive call. The source made the active and inactive calls. The calls were made as follows: active = growth percent below 10; inactive = the rest.
These compounds were tested on IGROV1 ovarian (assay: NCI-60 one-dose screen, 48 h (100 = growth as untreated, 0 = no growth, -100 = all killed)). Conditions: 10 µM.

Compound | growth
S=c1sc2ccccc2n1CN1CCCCC1 | 105%
CSc1[nH]c(=O)ncc1F | 110%
COc1ccc(-c2cc(-c3cc(-c4ccc(OC)cc4)nc(N)n3)nc(N)n2)cc1 | 109%
Cc1cc(N)c(S(=O)(=O)O)c(N)c1 | 130%
COc1ccccc1NC(=O)C1=C(C)NC(C)=C(C(=O)Nc2ccccc2OC)C1c1cccc([N+](=O)[O-])c1 | 69.7%
COC(=O)C(C)Oc1ccc(OC#N)cc1 (stereo unspecified) | 105%
c1c(-c2cc(C3CC3)[nH]n2)n[nH]c1C1CC1 | 111%
O=C(CCNNC(=O)c1ccncc1)NCc1ccccc1 | 92.3%
CC(=O)Nc1cccc(Cl)c1C | 102%
CC(=O)C1CCCCC1 | 106%
CC(C(=O)O)(C1CCCCC1)C1(O)CCCCC1 (stereo unspecified) | 101%
CN(C)c1ccc2oc(=O)c3ccccc3c2c1 | 95.3%
O=C(OCC(O)C1OC(c2ccccc2)OC(COC(=O)c2ccccc2)C1O)c1ccccc1 (stereo unspecified) | 103%
OC1CCCc2ccccc21 (stereo unspecified) | 97%
CCCCCCCCCCCCCC(=O)Oc1ccc[nH]c1=O | 97.8%
COc1cc2c(cc1OC)[C@H](C(=O)O)[C@@H](c1ccc(OC(C)C)c(OC)c1)N(C)C2=O | 138%
Nc1ccccc1SC(CC(=O)c1ccccc1)c1c(Cl)cccc1Cl (stereo unspecified) | 62.7%
CC1=CC(=O)c2ccccc2C1=O | 112%
O=C(Nc1ccccc1)OCCc1ccccc1 | 103%
COc1ccccc1N1CCN(C(=S)Nc2ccccc2)CC1 | 98.9%
O=C1OC(c2ccc(F)cc2)CC1CN1CCOCC1 (stereo unspecified) | 104%
CCCNC(=O)c1ccc(S(N)(=O)=O)cc1 | 135%
COC(=O)CCCCC1=CCC2C(=O)C=C(O)C2C1 (stereo unspecified) | 103%
CCOC(=O)CCCS(C)(=O)=O | 120%
CCN(CC)CCNc1ccc(CO)c2sc3ccccc3c(=O)c12 | 51.6%
CCOC(=O)c1cc(/C=C/c2ccc(Cl)cc2Cl)on1 | 82.2%
O=C(NC1CCCCC1)OCc1c(COC(=O)NC2CCCCC2)c(-c2ccc(Cl)c(Cl)c2)n2c1CCC2 | -42.4% (active)
O=C1OC(=O)C2C1C1(Cl)C(Cl)=C(Cl)C2(Cl)C2C(=O)OC(=O)C21 (stereo unspecified) | 109%
CCCC(=O)c1cc(C)ccc1OC | 94.1%

What follows are compounds tested on OVCAR-3 ovarian in the same assay as above. Conditions: 10 µM.

Compound | growth
S=c1sc2ccccc2n1CN1CCCCC1 | 93.3%
CSc1[nH]c(=O)ncc1F | 107%
COc1ccc(-c2cc(-c3cc(-c4ccc(OC)cc4)nc(N)n3)nc(N)n2)cc1 | 107%
Cc1cc(N)c(S(=O)(=O)O)c(N)c1 | 112%
COc1ccccc1NC(=O)C1=C(C)NC(C)=C(C(=O)Nc2ccccc2OC)C1c1cccc([N+](=O)[O-])c1 | 82.9%
C=CCNc1nnc(C)s1 | 110%
COC(=O)C(C)Oc1ccc(OC#N)cc1 (stereo unspecified) | 105%
CCc1nn(Cc2ccccc2)c2nc(C)c(CCc3ccccc3)c(Cl)c12 | 109%
c1c(-c2cc(C3CC3)[nH]n2)n[nH]c1C1CC1 | 117%
O=C(CCNNC(=O)c1ccncc1)NCc1ccccc1 | 102%
CC(=O)Nc1cccc(Cl)c1C | 102%
CC(=O)C1CCCCC1 | 110%
CCOC(=O)/C(C#N)=C/c1cccc(C)c1 | 106%
CC(C(=O)O)(C1CCCCC1)C1(O)CCCCC1 (stereo unspecified) | 107%
CN(C)c1ccc2oc(=O)c3ccccc3c2c1 | 103%
O=C(OCC(O)C1OC(c2ccccc2)OC(COC(=O)c2ccccc2)C1O)c1ccccc1 (stereo unspecified) | 118%
O=C(O)c1ccc(S(=O)(=O)O)cc1 | 119%
OC1CCCc2ccccc21 (stereo unspecified) | 110%
CCCCCCCCCCCCCC(=O)Oc1ccc[nH]c1=O | 103%

Compound | growth
COc1cc2c(cc1OC)[C@H](C(=O)O)[C@@H](c1ccc(OC(C)C)c(OC)c1)N(C)C2=O | 104%
COC(=O)Nc1nc2ccc(C(=O)c3ccc(F)cc3)cc2[nH]1 | -74.4% (active)
Nc1ccccc1SC(CC(=O)c1ccccc1)c1c(Cl)cccc1Cl (stereo unspecified) | 46.5%
CC1=CC(=O)c2ccccc2C1=O | 113%
O=C(Nc1ccccc1)OCCc1ccccc1 | 118%
O=C1OC(c2ccc(F)cc2)CC1CN1CCOCC1 (stereo unspecified) | 101%
CCCNC(=O)c1ccc(S(N)(=O)=O)cc1 | 113%
CCOC(=O)CCCS(C)(=O)=O | 127%
Nc1ccc(NC(=O)c2cccc(N)c2)cc1 | 107%
CCN(CC)CCNc1ccc(CO)c2sc3ccccc3c(=O)c12 | 62.8%
CCOC(=O)c1cc(/C=C/c2ccc(Cl)cc2Cl)on1 | 24.4%
O=[N+]([O-])c1ccccc1S(=O)c1ccccc1[N+](=O)[O-] | 103%
COc1cccc(Sc2ccc([N+](=O)[O-])c3no[n+]([O-])c23)c1 | -61.9% (active)
O=C(NC1CCCCC1)OCc1c(COC(=O)NC2CCCCC2)c(-c2ccc(Cl)c(Cl)c2)n2c1CCC2 | 31.2%
O=C1OC(=O)C2C1C1(Cl)C(Cl)=C(Cl)C2(Cl)C2C(=O)OC(=O)C21 (stereo unspecified) | 112%
c1ccc(Cc2ccccc2)cc1 | 108%
COc1ccc2c(NCCCCCCCCNc3c4ccccc4nc4cc(OC)ccc34)c3ccccc3nc2c1 | -100% (active)
CCCC(=O)c1cc(C)ccc1OC | 112%
